Consider 14 compounds from PubChem BioAssay (NCI).

The panel holds about 79,000 compounds, 15% with a hit somewhere; the sample as a whole holds those more often. A number with no mark means an inactive call. Activity calls are given as the source filed them. No stated cut-off is given here; in the data, active means growth inhibition above about 70%; inactive means the rest.

The assay is described as follows: NCI Yeast Anticancer Drug Screen. Data for the rad50 strain (AID 155).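 Further: 0% = growth of vehicle-only cultures of the same strain.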 Particulars: S. cerevisiae rad50 strain growth inhibition; at 50.0 µM; active compounds read high. An outline of the steps: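 Readout: growth inhibition relative to vehicle-treated cultures. Compound exposure was carried out in a genetically defined yeast strain deficient in DNA damage repair.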
Regarding `CC(C)C(O)C(C)C`, the growth inhibition is 83% (active).

For `O=C1CSC2(CCN(CCCN3c4ccccc4Sc4ccc(Cl)cc43)CC2)N1`, the growth inhibition was 98.9% (active).

On to `C1=CN2C(c3ccccc3)=NN(c3ccccc3)[C@@H]2c2ccccc21`, for which the growth inhibition was 60.6%.

Turning to `CC(=O)Nc1ccc(-c2csc(Nc3ccnc4cc(Cl)ccc34)n2)cc1`, the growth inhibition is 69.8%.

`O=C(Nc1ccc(/C=C/c2ccc(NC(=O)c3cc(S(=O)(=O)O)c4cccnc4c3O)cc2S(=O)(=O)O)c(S(=O)(=O)O)c1)c1cc(S(=O)(=O)O)c2cccnc2c1O`: the growth inhibition is 94.4% (active).

On to `COc1ccccc1C1C2=C(COC2=O)OC(C)(C)Oc2cc3c(cc21)OCO3` (centres undefined), for which the growth inhibition is 75.8% (active).

Take `COC(=O)CSc1n[nH]c(-c2ccc(O)c([N+](=O)[O-])c2)n1`: the growth inhibition is 53.9%.

As to `COc1ccc(CN2CCCN(Cc3ccc(OC)cc3OC)C2c2cccc([N+](=O)[O-])c2O)c(OC)c1`, the growth inhibition was 70.8% (active).

Take `Oc1c(Cl)cc(C(c2cc(Cl)c(O)c(Cl)c2)C(Cl)(Cl)Cl)cc1Cl`: the growth inhibition is 98.8% (active).

Take `Cc1cc(Cl)cc2c1NC(=O)C2(O)C/C(=N/NC(=O)CC#N)c1cccc([N+](=O)[O-])c1` (centres undefined): the growth inhibition was 59.1%.

Regarding `COc1ccc(C2Oc3ccc(Cl)cc3C=C2[N+](=O)[O-])cc1` (centres undefined), the growth inhibition is 80.4% (active).

Take `CN(Cc1cc(Cl)cc(Cl)c1O)Cc1c(O)ccc2ccccc12`: the growth inhibition is 98.5% (active).

As for `Cc1c(NC(=O)/C(=N/NC(=S)N=N)C2C(=O)CC(C)(C)CC2=O)c(O)c2ccccc2c1O`, the growth inhibition is 95.3% (active).

On to `O=C1CCC(Cc2ccccc2Br)C(=O)N1` (centres undefined), for which the growth inhibition is -10.8%.
